# Reference: the supplement of paper PMC8728848
# Shown is part of a subset that was picked to be rich in the strongest signals.
# B1: B160 (Bifidobacterium sp) (protein)
# chain: MVSHNKRIVAALAAVAAMGIGLAGCGGSDTAGDTKSGSDGGVVNITYMHRLPDSEGMTLVNDIVAKWNKEHPNIQVKATKFDGNAADMIKKLETDVKAGNAPDLAQVGYAEVPEVFTKGLLQDVTDEAAKYKDDFASGPFALMQVDGKTYGLPQDTGPLTYFYNAAEFEKLGITVPKTADELIETAKKTAAQGKYIMTFTPDEAMMMMSGQAGASGPWYKVDGNSWVVNTQTKGSKAVADVYQQLIDNKAALTNPRWDASFDNSIQSGQLIGTVAAAWEAPLFIDSAGGTGAGEWKVTQLGDWFGNGTKTGANGGSGVAVLKGSKHPAEAMEFLDWFNTQVDDLVSQGLVVAATTADAKTPQKWSDYFSGQDVMAEFKTANDNMGDFTYMPGFSAVGAAMKQTAAKAADGSAKVSDVFDTAQKTSVDTLKNLGLSVKE
# How the values were obtained:
# Assay in all cases: glycan array binding signal (z-score within array); higher = stronger binding
# Conditions in all cases: glycan notation: IUPAC condensed, linker removed
# [1] = target: Fuc(a1-2)Gal(b1-3)[Fuc(a1-4)]GlcNAc(b1-2)Man(a1-3)[Fuc(a1-2)Gal(b1-3)[Fuc(a1-4)]GlcNAc(b1-2)Man(a1-3)]Man(b1-4)GlcNAc(b1-4)GlcNAc
# Summary of the method: (§1)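 Negative Z-scores can be read as non-binding. The Z-score is calculated within each array and then averaged across arrays of one protein sequence at different concentrations or buffers and across linkers. Arrays, 3228 in all, were curated from the Consortium for Functional Glycomics database and kept only where the protein sequence was available.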
# [2] = target: Fuc(a1-2)[Gal(a1-3)]Gal(b1-4)GlcNAc(b1-3)GalNAc
# Summary of the method: as §1
# [3] = target: Fuc(a1-2)[Gal(a1-3)]Gal(b1-4)GlcNAc(b1-6)GalNAc
# Summary of the method: as §1
# [4] = target: Fuc(a1-2)[Gal(a1-4)]Gal(b1-4)GlcNAc
# Summary of the method: as §1
# [5] = target: Fuc(a1-2)[GalNAc(a1-3)]Gal(b1-3)GlcNAc(b1-2)Man(a1-3)[Fuc(a1-2)[GalNAc(a1-3)]Gal(b1-3)GlcNAc(b1-2)Man(a1-6)]Man(b1-4)GlcNAc(b1-4)[Fuc(a1-6)]GlcNAc
# Summary of the method: as §1
# [6] = target: Fuc(a1-2)[GalNAc(a1-3)]Gal(b1-4)[Fuc(a1-3)]GlcNAc(b1-3)GalNAc
# Summary of the method: as §1
# [7] = target: Fuc(a1-3)[Gal(b1-4)]GlcNAc(b1-3)Gal(b1-3)[Fuc(a1-4)]GlcNAc
# Summary of the method: as §1
# [8] = target: Fuc(a1-3)[Gal(b1-4)]GlcNAc(b1-3)Gal(b1-4)[Fuc(a1-3)]GlcNAc(b1-3)Gal(b1-4)[Fuc(a1-3)]GlcNAc
# Summary of the method: as §1
# [9] = target: Fuc(a1-3)[Gal3S(b1-4)]GlcNAc6S
# Summary of the method: as §1
# Fuc(a1-4)GlcNAc = target: Fuc(a1-4)GlcNAc
# Summary of the method: as §1
# Gal(a1-3)Gal(b1-4)GlcNAc = target: Gal(a1-3)Gal(b1-4)GlcNAc
# Summary of the method: as §1
# [10] = target: Gal(a1-4)Gal(b1-3)GlcNAc(b1-2)Man(a1-3)[Gal(a1-4)Gal(b1-3)GlcNAc(b1-2)Man(a1-6)]Man(b1-4)GlcNAc(b1-4)GlcNAc
# Summary of the method: as §1
# Gal(b1-3)Gal(b1-4)GlcNAc = target: Gal(b1-3)Gal(b1-4)GlcNAc
# Summary of the method: as §1
# Gal(b1-3)GalNAc(b1-3)Gal = target: Gal(b1-3)GalNAc(b1-3)Gal
# Summary of the method: as §1
# [11] = target: Gal(b1-3)GalNAc(b1-4)Gal(b1-4)Glc
# Summary of the method: as §1
# [12] = target: Gal(b1-3)GlcNAc(b1-3)Gal(b1-4)Glc
# Summary of the method: as §1
# [13] = target: Gal(b1-3)GlcNAc(b1-3)Gal(b1-4)GlcNAc
# Summary of the method: as §1
# [14] = target: Gal(b1-3)GlcNAc(b1-3)Gal(b1-4)GlcNAc(b1-2)Man(a1-3)[Gal(b1-3)GlcNAc(b1-3)Gal(b1-4)GlcNAc(b1-2)Man(a1-6)]Man(b1-4)GlcNAc(b1-4)GlcNAc
# Summary of the method: as §1
# [15] = target: Gal(b1-3)GlcNAc(b1-3)Gal(b1-4)GlcNAc(b1-2)[Gal(b1-3)GlcNAc(b1-3)Gal(b1-4)GlcNAc(b1-6)]Man(a1-6)[Gal(b1-3)GlcNAc(b1-3)Gal(b1-4)GlcNAc(b1-2)Man(a1-3)]Man(b1-4)GlcNAc(b1-4)[Fuc(a1-6)]GlcNAc
# Summary of the method: as §1
# [16] = target: Gal(b1-3)GlcNAc(b1-3)Gal(b1-4)GlcNAc(b1-3)Gal(b1-4)GlcNAc(b1-2)[Gal(b1-3)GlcNAc(b1-3)Gal(b1-4)GlcNAc(b1-3)Gal(b1-4)GlcNAc(b1-6)]Man(a1-6)[Gal(b1-3)GlcNAc(b1-3)Gal(b1-4)GlcNAc(b1-3)Gal(b1-4)GlcNAc(b1-2)Man(a1-3)]Man(b1-4)GlcNAc(b1-4)[Fuc(a1-6)]GlcNAc
# Summary of the method: as §1
# [17] = target: Gal(b1-3)GlcNAc(b1-3)Gal(b1-4)GlcNAc(b1-6)[Gal(b1-3)GlcNAc(b1-3)]Gal(b1-4)Glc
# Summary of the method: as §1
# Gal(b1-3)GlcNAc6S = target: Gal(b1-3)GlcNAc6S
# Summary of the method: as §1
# [18] = target: Gal(b1-3)[Fuc(a1-4)]GlcNAc(b1-3)Gal(b1-3)[Fuc(a1-4)]GlcNAc
# Summary of the method: as §1
# [19] = target: Gal(b1-3)[Neu5Ac(a2-6)]GlcNAc(b1-4)Gal(b1-4)Glc
# Summary of the method: as §1
# [20] = target: Gal(b1-4)GlcNAc(b1-2)Man(a1-3)[Man(a1-6)]Man(b1-4)GlcNAc(b1-4)GlcNAc
# Summary of the method: as §1
# [21] = target: Gal(b1-4)GlcNAc(b1-2)[Gal(b1-4)GlcNAc(b1-4)]Man(a1-3)[Gal(b1-4)GlcNAc(b1-2)[Gal(b1-4)GlcNAc(b1-6)]Man(a1-6)]Man(b1-4)GlcNAc(b1-4)GlcNAc
# Summary of the method: as §1
# Gal3S(b1-4)GlcNAc = target: Gal3S(b1-4)GlcNAc
# Summary of the method: as §1
# Gal6S(b1-3)GlcNAc6S = target: Gal6S(b1-3)GlcNAc6S
# Summary of the method: as §1
# GalNAc(a1-3)GalNAc = target: GalNAc(a1-3)GalNAc
# Summary of the method: as §1
# [22] = target: GalNAc(a1-3)GalNAc(b1-3)Gal(a1-4)Gal(b1-4)GlcNAc
# Summary of the method: as §1
binder,measurement,setting,value
B1,glycan array binding signal (z-score),[1],-0.134
same,glycan array binding signal (z-score),[2],-0.168
same,glycan array binding signal (z-score),[3],-0.163
same,glycan array binding signal (z-score),[4],-0.15
same,glycan array binding signal (z-score),[5],-0.126
same,glycan array binding signal (z-score),[6],-0.135
same,glycan array binding signal (z-score),[7],-0.164
same,glycan array binding signal (z-score),[8],-0.14
same,glycan array binding signal (z-score),[9],-0.145
same,glycan array binding signal (z-score),Fuc(a1-4)GlcNAc,-0.176
same,glycan array binding signal (z-score),Gal(a1-3)Gal(b1-4)GlcNAc,-0.166
same,glycan array binding signal (z-score),[10],-0.093
same,glycan array binding signal (z-score),Gal(b1-3)Gal(b1-4)GlcNAc,11.7
same,glycan array binding signal (z-score),Gal(b1-3)GalNAc(b1-3)Gal,6.25
same,glycan array binding signal (z-score),[11],8.55
same,glycan array binding signal (z-score),[12],4.36
same,glycan array binding signal (z-score),[13],4.98
same,glycan array binding signal (z-score),[14],5.11
same,glycan array binding signal (z-score),[15],8.35
same,glycan array binding signal (z-score),[16],6.21
same,glycan array binding signal (z-score),[17],5.45
same,glycan array binding signal (z-score),Gal(b1-3)GlcNAc6S,6.55
same,glycan array binding signal (z-score),[18],-0.141
same,glycan array binding signal (z-score),[19],6.71
same,glycan array binding signal (z-score),[20],-0.176
same,glycan array binding signal (z-score),[21],-0.18
same,glycan array binding signal (z-score),Gal3S(b1-4)GlcNAc,-0.172
same,glycan array binding signal (z-score),Gal6S(b1-3)GlcNAc6S,-0.179
same,glycan array binding signal (z-score),GalNAc(a1-3)GalNAc,-0.173
same,glycan array binding signal (z-score),[22],-0.166
